Assay results as given in the supplement of paper PMC4709259.
Where a name gives a salt, the structure may show the parent alone. ± gives the standard deviation.

What was measured:
Jurkat [1] = test: mean cell size (FSC-A) relative to DMSO control (fraction of control); higher = larger cells; details: 48 h
Outline: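 Jurkat cells at 600 cells/µl were incubated for 1 h and then treated for 48h with the Enzo Screen-Well FDA Approved Drug Library v2.0 at 25µM, with DMSO at 0.9% (v/v) final. Compounds that reduced counts below 20% of controls were retested in 10-fold dilutions down to 25nM. Cell count and mean cell size, taken as forward scatter area, were measured by flow cytometry relative to solvent-only controls. Each plate carried 6-12 controls, and values are means of 3 biological replicates.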

Jurkat [2] = test: cell count relative to DMSO control (fraction of control); higher = more cells (less growth inhibition); details: 48 h

Compound | mean cell size (Jurkat [1]) | cell count (Jurkat [2])
COc1cc([C@@H]2c3cc4c(cc3[C@@H](O[C@@H]3O[C@@H]5CO[C@@H](C)O[C@H]5[C@H](O)[C@H]3O)[C@H]3COC(=O)[C@H]23)OCO4)cc(OC)c1O [Etoposide] (concentration: 250 nM) | 1.25 ± 0.076 | 0.243 ± 0.051
C[C@@H]1O[C@@H]1P(=O)(O)O [Fosfomycin Calcium] (concentration: 25 µM) | 0.916 ± 0.036 | 0.474 ± 0.19
C[C@H](CCC(=O)O)[C@H]1CC[C@H]2[C@@H]3[C@H](O)C[C@@H]4C[C@H](O)CC[C@]4(C)[C@H]3CC[C@]12C [Chenodiol (Chenodeoxycholic Acid)] (concentration: 25 µM) | 0.946 ± 0.037 | 0.838 ± 0.13
Nc1ccc(S(N)(=O)=O)cc1 [Sulfanilamide] (concentration: 25 µM) | 0.925 ± 0.018 | 0.546 ± 0.18
CC1=C(C(=O)O)N2C(=O)[C@@H](NC(=O)[C@H](N)c3ccccc3)[C@H]2SC1 [Cephalexin Monohydrate] (concentration: 25 µM) | 0.9873 ± 0.0068 | 0.931 ± 0.068
CC(C)(C)NC(=O)[C@H]1CC[C@H]2[C@@H]3CC[C@H]4NC(=O)C=C[C@]4(C)[C@H]3CC[C@]12C [Finasteride] (concentration: 25 µM) | 0.978 ± 0.046 | 0.684 ± 0.12
CC(C)c1nc(CN(C)C(=O)N[C@H](C(=O)N[C@@H](Cc2ccccc2)C[C@H](O)[C@H](Cc2ccccc2)NC(=O)OCc2cncs2)C(C)C)cs1 [Ritonavir] (concentration: 25 µM) | 0.999 ± 0.079 | 0.564 ± 0.14
Cc1cc(NS(=O)(=O)c2ccc(N)cc2)no1 [Sulfamethoxazole] (concentration: 25 µM) | 0.962 ± 0.036 | 0.809 ± 0.063
C[C@@](Cc1ccc(O)c(O)c1)(NN)C(=O)O [Carbidopa] (concentration: 25 µM) | 0.939 ± 0.027 | 0.439 ± 0.09
CCOC(=O)[C@H](CCc1ccccc1)N[C@H]1CCc2ccccc2N(CC(=O)O)C1=O [Benazepril·HCl] (concentration: 25 µM) | 0.965 ± 0.012 | 0.885 ± 0.035
CCOC(=O)c1ccc(C#Cc2ccc3c(c2)C(C)(C)CCS3)nc1 [Tazarotene] (concentration: 25 µM) | 0.894 ± 0.021 | 0.698 ± 0.18
C#Cc1cccc(Nc2ncnc3cc(OCCOC)c(OCCOC)cc23)c1 [Erlotinib] (concentration: 25 µM) | 0.838 ± 0.026 | 0.666 ± 0.04
COc1ccc2c(c1)c(CC(=O)O)c(C)n2C(=O)c1ccc(Cl)cc1 [Indomethacin] (concentration: 25 µM) | 0.971 ± 0.046 | 0.482 ± 0.087
Clc1ccc(C(c2ccccc2Cl)C(Cl)Cl)cc1 (stereo not drawn) [Mitotane] (concentration: 25 µM) | 1 ± 0.02 | 0.866 ± 0.14
C[N+]1(C)CCC(OC(=O)C(O)(c2ccccc2)C2CCCC2)C1 (stereo not drawn) [Glycopyrrolate Iodide] (concentration: 25 µM) | 0.995 ± 0.037 | 0.838 ± 0.061
CN(C)CCC=C1c2ccccc2CCc2ccccc21 [Amitriptyline·HCl] (concentration: 25 µM) | 0.915 ± 0.037 | 0.798 ± 0.033
CC[C@@]1(O)C(=O)OCc2c1cc1n(c2=O)Cc2cc3c(CN(C)C)c(O)ccc3nc2-1 [Topotecan·HCl] (concentration: 25 nM) | 1.31 ± 0.064 | 0.199 ± 0.016
CCc1nc(N)nc(N)c1-c1ccc(Cl)cc1 [Pyrimethamine] (concentration: 25 µM) | 0.959 ± 0.018 | 0.2 ± 0.033
CN1C(CCl)Nc2cc(Cl)c(S(N)(=O)=O)cc2S1(=O)=O (stereo not drawn) [Methyclothiazide] (concentration: 25 µM) | 0.982 ± 0.048 | 0.633 ± 0.17
OCCN1CCN(CCCN2c3ccccc3Sc3ccc(C(F)(F)F)cc32)CC1 [Fluphenazine·HCl] (concentration: 2.5 µM) | 1.13 ± 0.017 | 0.701 ± 0.079
COc1cc2ncnc(Nc3ccc(F)c(Cl)c3)c2cc1OCCCN1CCOCC1 [Gefitinib] (concentration: 2.5 µM) | 1.04 ± 0.045 | 0.736 ± 0.11
OCCOCCN1CCN(C2=Nc3ccccc3Sc3ccccc32)CC1 [Quetiapine Fumarate] (concentration: 25 µM) | 0.929 ± 0.035 | 0.534 ± 0.17
COC1=CC(=O)C[C@@H](C)[C@]12Oc1c(Cl)c(OC)cc(OC)c1C2=O [Griseofulvin] (concentration: 2.5 µM) | 0.975 ± 0.02 | 0.865 ± 0.099
CN1C(=O)OC(C)(C)C1=O [Trimethadione] (concentration: 25 µM) | 1.07 ± 0.016 | 1.02 ± 0.025
